Assay [1] deals with Wnt5a (protein binding on small-molecule microarray). Kind of assay: small molecules binding Wnt5a protein – biophysical, small-molecule microarray, 635/667 nm fluorescence, primary screen (AID 1142).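 Further: fluorescence read at 667 nm with signal to noise per printed feature.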 Conditions: 635 nm fluorescence, higher = more signal.
Assay [2] can be described thus: ATP-based viability of Huh7 replicon cells – cell-based, CellTiter-Glo luminescence, basal, 48 h, cytotoxicity control for HCV replication inhibitor project, primary screen (AID 1143).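 Further: Huh7 hepatoma cells carrying a hepatitis C replication reporter with no stimulus; test concentration not given here.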 Conditions: higher = more signal, called active from +8 up or from −8 down. A general note: In antiviral work, replicon cells carry a viral genome segment that copies itself.
The nature of assay [3]: Pseudomonas biofilm growth suppression – PAO1 strain, BacTiter-Glo luminescence, LB-PBS, primary screen (AID 1144). Conditions: P. aeruginosa PAO1 biofilm, 12 h, higher = more signal.
The nature of assay [4]: basal CRE-LacZ reporter activity in PC12 – cell-based, unstimulated, primary screen (AID 1145). Conditions: no forskolin, luminescence, 4.5 h, higher = more signal, called active from +8 up or from −8 down.
Assay [5] can be described thus: forskolin-driven CRE-LacZ activity in PC12 – cell-based, CRE-LacZ reporter, forskolin-stimulated, primary screen (AID 1146).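 Further: PC12 cells with 6xCRE LacZ reporter stimulated by forskolin 10 µM; beta-galactosidase reporter signal reflecting CREB driven transcription.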 Conditions: luminescence, 4.5 h, higher = more signal, called active from +8 up or from −8 down.
Assay [6] concerns the target Streptavidin (Streptomyces avidinii) (UniProt P22629). Briefly: compounds binding control protein streptavidin – biophysical, small-molecule microarray, 635/667 nm fluorescence, artefact control for SMM compound annotation, primary screen (AID 1147).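 Further: signal reflects streptavidin binding to arrayed compounds as a control protein.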 Conditions: higher = more signal.
A short description of assay [7]: probe aInhba binding on compound microarray – biochemical, small-molecule microarray, 635/667 nm fluorescence, primary screen (AID 1148).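 Further: score merges 667nm spot fluorescence with signal-to-noise for antibody binding to printed compounds.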 Conditions: higher = more signal.
The target of assay [8] is Torsin-1A (Homo sapiens) (UniProt O14656). Kind of assay: TOR1A wild-type binding on microarray – cell lysate, small-molecule microarray, lysate, 635/667 nm, primary screen (AID 1149). Conditions: COS7 hTOR1A-WT lysate, 635 nm fluorescence, higher = more signal.
The target is the same in assay [9]. Kind of assay: torsin A mutant lysate binding on microarrays – cell lysate, small-molecule microarray, COS7 lysate, 635/667 nm fluorescence, primary screen (AID 1150).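 Further: score pools 667 nm emission and signal to noise measuring lysate protein binding.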 Conditions: COS7 hTOR1A mutant lysate, 635 nm fluorescence, higher = more signal.
Assay [10] has as its system Sonic hedgehog protein (Shh). Kind of assay: Sonic hedgehog microarray binding compounds – biochemical, small-molecule microarray, 635/667 nm fluorescence, primary screen (AID 1151).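 Further: Shh protein binding to compounds spotted on small-molecule microarray slides; score combines spot fluorescence intensity with signal-to-noise across triplicate slides.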 Conditions: 635 nm fluorescence, higher = more signal.
The nature of assay [11]: optical density shifts of acrAB sulA E. coli – strain DRC41, OD650, 48 h, E. coli filamentation inducer project, primary screen (AID 1152).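 Further: E. coli MC1000 strain DRC41 lacking acrAB efflux pump and sulA.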 Conditions: higher = more signal, called active from +8 up or from −8 down.
Assay [12] can be described thus: probe aLefty1 binding on compound microarray – biochemical, small-molecule microarray, 635/667 nm fluorescence, primary screen (AID 1153).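 Further: score merges spot fluorescence with signal-to-noise ratio from the scanned slide images.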 Conditions: higher = more signal.
Assay [13] can be described thus: plasmodial surface anion channel blockers, osmotic lysis – cell-based, P. falciparum Indochina, OD700, 1 h, primary screen (AID 1154). Conditions: P. falciparum Indochina infected RBC osmotic lysis, higher = more signal, called active from +8 up or from −8 down.
A short description of assay [14]: plasmodial surface anion channel blockers, osmotic lysis – cell-based, P. falciparum Indochina, OD700, 2 h, primary screen (AID 1155).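 Further: lysis reports solute entry through the parasite surface anion channel PSAC.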 Conditions: P. falciparum Indochina infected erythrocytes, higher = more signal, called active from +8 up or from −8 down.
The nature of assay [15]: changes in parasitized red cell lysis, either direction – P. falciparum Indochina, OD700, 3 h, PSAC antagonist project, primary screen (AID 1156). Conditions: P. falciparum-infected erythrocytes, osmotic lysis, higher = more signal, called active from +8 up or from −8 down.
Assay [16] is described as follows: plasmodial surface anion channel blockers, osmotic lysis – cell-based, P. falciparum Indochina, OD700, 18 h, primary screen (AID 1157). Conditions: P. falciparum Indochina infected erythrocytes, osmotic lysis OD700, 18 h; higher = more signal, called active from +8 up or from −8 down.
Assay [17] is described as follows: S6 kinase pathway phospho-S6 level changes – cell-based, A549, cytoblot, luminescence, serum-stimulated, primary screen (AID 1158).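 Further: serum-stimulated A549 lung adenocarcinoma cells; signal is phosphorylated S6 detected by cytoblot immunostaining with HRP secondary.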 Conditions: 5 h, higher = more signal.
Assay [18] has as its target NADPH oxidase 2 (Homo sapiens) (UniProt P04839). Kind of assay: compounds shifting NOX2 Amplex Red fluorescence – cell-based, HEK293-NOX2, PMA-stimulated, NOX inhibitor project, primary screen (AID 1159). Further: test concentration not given here. Conditions: 45 min, higher = more signal, called active from +8 up or from −8 down.
The target of assay [19] is NADPH oxidase 4 (Homo sapiens) (UniProt Q9NPH5). Kind of assay: compounds shifting NOX4 Amplex Red fluorescence – cell-based, HEK293-NOX4, tetracycline-induced, NOX inhibitor project, primary screen (AID 1160). Conditions: HEK293-NOX4, Amplex Red H2O2 fluorescence, 45 min; higher = more signal, called active from +8 up or from −8 down.
In assay [20] the target is NADPH oxidase 5 (Homo sapiens) (UniProt Q96PH1). Briefly: compounds shifting NOX5 Amplex Red fluorescence – cell-based, HEK293-NOX5, NOX inhibitor project, primary screen (AID 1161). Conditions: HEK293-NOX5, ionomycin, 45 min, higher = more signal.

SMILES strings stand for the structures. The source made the active and inactive calls. Unless noted, how the calls were made is not given here.

Chain of Torsin-1A (Homo sapiens) (O14656 whole entry, looked up): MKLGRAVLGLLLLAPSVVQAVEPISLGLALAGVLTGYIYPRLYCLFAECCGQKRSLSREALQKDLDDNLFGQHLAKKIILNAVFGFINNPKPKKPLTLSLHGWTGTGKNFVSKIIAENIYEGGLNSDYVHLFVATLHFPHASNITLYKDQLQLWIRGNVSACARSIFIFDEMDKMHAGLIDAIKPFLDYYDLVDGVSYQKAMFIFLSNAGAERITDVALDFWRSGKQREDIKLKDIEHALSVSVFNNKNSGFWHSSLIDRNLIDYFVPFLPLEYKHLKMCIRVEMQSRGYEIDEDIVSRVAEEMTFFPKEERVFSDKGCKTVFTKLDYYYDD
Chain of Streptavidin (Streptomyces avidinii) (P22629 whole entry, looked up): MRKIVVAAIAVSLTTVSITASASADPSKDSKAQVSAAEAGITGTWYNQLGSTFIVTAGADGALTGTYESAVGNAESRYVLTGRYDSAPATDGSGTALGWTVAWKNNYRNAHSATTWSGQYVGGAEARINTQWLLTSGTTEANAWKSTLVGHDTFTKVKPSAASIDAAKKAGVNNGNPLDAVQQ
Chain of NADPH oxidase 5 (Homo sapiens) (Q96PH1 whole entry, looked up): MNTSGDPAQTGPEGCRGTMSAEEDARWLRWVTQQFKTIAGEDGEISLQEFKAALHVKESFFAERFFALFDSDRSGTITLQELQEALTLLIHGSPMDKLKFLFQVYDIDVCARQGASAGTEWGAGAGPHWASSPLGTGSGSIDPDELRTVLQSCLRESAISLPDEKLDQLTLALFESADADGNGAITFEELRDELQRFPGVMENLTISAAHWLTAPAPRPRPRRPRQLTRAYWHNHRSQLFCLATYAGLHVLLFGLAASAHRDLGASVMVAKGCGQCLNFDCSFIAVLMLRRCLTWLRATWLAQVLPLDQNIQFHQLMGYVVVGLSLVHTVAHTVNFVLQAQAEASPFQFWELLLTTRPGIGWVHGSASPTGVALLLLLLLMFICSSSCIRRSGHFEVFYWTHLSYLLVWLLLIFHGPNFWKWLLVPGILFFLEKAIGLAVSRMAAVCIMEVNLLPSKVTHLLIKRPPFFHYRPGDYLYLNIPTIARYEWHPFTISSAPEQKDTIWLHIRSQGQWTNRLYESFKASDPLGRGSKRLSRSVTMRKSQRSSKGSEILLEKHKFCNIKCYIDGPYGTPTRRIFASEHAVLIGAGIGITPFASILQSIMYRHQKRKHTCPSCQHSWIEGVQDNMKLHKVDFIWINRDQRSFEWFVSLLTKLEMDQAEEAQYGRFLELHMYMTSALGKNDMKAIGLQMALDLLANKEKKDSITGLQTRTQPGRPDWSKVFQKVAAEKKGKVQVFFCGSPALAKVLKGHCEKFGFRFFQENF
Chain of NADPH oxidase 2 (Homo sapiens) (P04839 whole entry, looked up): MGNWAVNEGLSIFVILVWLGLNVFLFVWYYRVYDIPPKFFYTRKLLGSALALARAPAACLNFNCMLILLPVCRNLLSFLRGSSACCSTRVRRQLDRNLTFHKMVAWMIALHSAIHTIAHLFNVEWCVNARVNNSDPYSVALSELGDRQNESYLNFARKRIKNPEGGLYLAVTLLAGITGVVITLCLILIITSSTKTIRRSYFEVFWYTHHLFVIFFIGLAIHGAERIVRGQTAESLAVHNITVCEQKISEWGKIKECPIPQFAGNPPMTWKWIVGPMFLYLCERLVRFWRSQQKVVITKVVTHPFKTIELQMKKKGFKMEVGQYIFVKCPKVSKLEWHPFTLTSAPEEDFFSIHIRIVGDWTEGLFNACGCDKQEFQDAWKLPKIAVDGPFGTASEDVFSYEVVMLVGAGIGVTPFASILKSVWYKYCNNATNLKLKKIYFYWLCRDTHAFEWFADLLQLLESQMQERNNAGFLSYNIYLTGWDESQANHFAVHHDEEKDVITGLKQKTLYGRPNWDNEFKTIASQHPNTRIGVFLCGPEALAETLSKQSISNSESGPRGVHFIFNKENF
Chain of NADPH oxidase 4 (Homo sapiens) (Q9NPH5 whole entry, looked up): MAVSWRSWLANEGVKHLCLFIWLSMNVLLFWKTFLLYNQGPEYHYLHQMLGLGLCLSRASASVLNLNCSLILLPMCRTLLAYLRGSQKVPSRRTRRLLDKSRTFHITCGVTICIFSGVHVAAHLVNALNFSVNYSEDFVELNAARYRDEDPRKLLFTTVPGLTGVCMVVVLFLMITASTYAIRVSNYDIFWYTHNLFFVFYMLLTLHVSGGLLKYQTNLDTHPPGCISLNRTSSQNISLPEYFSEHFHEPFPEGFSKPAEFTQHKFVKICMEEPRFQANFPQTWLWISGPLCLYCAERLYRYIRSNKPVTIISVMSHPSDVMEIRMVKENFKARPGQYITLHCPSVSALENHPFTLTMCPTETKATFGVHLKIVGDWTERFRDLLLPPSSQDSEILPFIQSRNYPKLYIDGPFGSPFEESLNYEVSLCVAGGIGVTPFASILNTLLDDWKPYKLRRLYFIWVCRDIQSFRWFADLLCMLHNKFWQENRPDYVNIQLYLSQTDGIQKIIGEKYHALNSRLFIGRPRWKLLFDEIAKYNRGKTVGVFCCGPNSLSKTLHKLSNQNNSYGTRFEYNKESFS

With `C=C(C)C(=O)OC[C@H]1CN2[C@@H](CC[C@@H](C)[C@@H]2c2ccc(Br)cc2)C(=O)O1`, the composite z-score in assay [1] is -0.219; in assay [6], 0.0906; in assay [7] it was -0.154; in the assay with Torsin-1A (Homo sapiens) [8] it was 0.334; with Torsin-1A (Homo sapiens) [9], 0.0188; in assay [10], 0.0827. In assay [12], this compound returned a composite z-score of -0.143. Moreover, the z-score in assay [2] is 0.411 (inactive); in assay [3], -0.694 (inactive); in [4] it was -0.654 (inactive); in assay [5] it was -0.777 (inactive); in assay [11] it was -1.41 (inactive); in [13] it was 3.08 (inactive). For the same compound, the z-score was -0.0269 (inactive) in [14]; -0.691 (inactive) in assay [15]; -0.196 (inactive) in assay [16]; 0.861 in assay [17]; -1.81 (inactive) in assay [18]; 0.0898 (inactive) in assay [19]. For the same compound, in assay [20], the z-score was -1.61.

For the compound `CC(C)CON=C1C[C@@H](O)[C@@H](O)[C@@H]2[C@@H]3C(=O)N([C@@H](C)c4ccccc4)C(=O)[C@@H]3CC[C@@H]12`, the composite z-score in assay [1] is -0.0932; in assay [6] it was 0.0337; in [7] it was -0.0791; with Torsin-1A (Homo sapiens) [8], -0.0344; with Torsin-1A (Homo sapiens) [9] it was 0.118; in assay [10], -0.104. This compound gave a composite z-score in [12] of -0.0155. The z-score is -0.192 (inactive) in assay [2]; 0.374 (inactive) in assay [3]; 0.149 (inactive) in assay [4]; -0.776 (inactive) in assay [5]; -0.196 (inactive) in [11]; 0.694 (inactive) in assay [13]. Also, the z-score is 0.63 (inactive) in [14]; 0.181 (inactive) in assay [15]; 0.281 (inactive) in [16]; -0.691 in assay [17]; -1.96 (inactive) in [18]; 0.799 (inactive) in assay [19]. Also, in assay [20], the z-score was -0.519.

With `CC(C)=NOC(C)CN1CCCCc2nc(C)c(C)cc21` (stereo not given), the composite z-score is 0.243 in assay [1]; -0.28 in assay [6]; 0.0314 in assay [7]; 0.765 with Torsin-1A (Homo sapiens) [8]; 0.346 with Torsin-1A (Homo sapiens) [9]; 0.681 in assay [10]. Further, the composite z-score in assay [12] was -0.145. Further, the z-score was 0.479 (inactive) in assay [2]; 0.282 (inactive) in assay [3]; -0.236 (inactive) in [4]; 0.0266 (inactive) in [5]; -0.866 (inactive) in assay [11]; -0.147 (inactive) in assay [13]. For the same compound, the z-score in [14] was -0.16 (inactive); in assay [15] it was -0.565 (inactive); in assay [16] it was 0.195 (inactive); in [17], -0.618; in assay [18], -0.0962 (inactive); in assay [19] it was -0.278 (inactive). Further, the z-score in assay [20] is -0.417.

Consider `CC(=O)OC[C@H]1O[C@H](CC=NOC[C@@H](O)[C@H]2O[C@@H]3OC(C)(C)O[C@@H]3[C@H]2O)C=C[C@@H]1OC(C)=O`, for which the composite z-score in assay [1] was 0.0795; in assay [6] it was 0.168; in assay [7], -0.152; with Torsin-1A (Homo sapiens) [8] it was -0.197; with Torsin-1A (Homo sapiens) [9], 0.071; in [10] it was -0.0919. Moreover, the composite z-score in [12] is 0.145. The z-score in assay [2] was 0.165 (inactive); in assay [3], -0.0289 (inactive); in assay [4], -1.3 (inactive); in assay [5], -0.521 (inactive); in assay [11] it was -1.11 (inactive); in [13], 0.466 (inactive). Further, the z-score was 0.274 (inactive) in assay [14]; 0.0662 (inactive) in [15]; 0.466 (inactive) in [16]; -0.549 in assay [17]; -0.462 (inactive) in assay [18]; 0.136 (inactive) in assay [19]. Moreover, the z-score in [20] was -0.515.

Consider `CCOC(=O)[C@H](CC(C)C)NC(=O)CCC1CC(OC(=O)NCCc2ccc(F)cc2)CC2(CCCC(COC(=O)NCCOC)O2)O1` (stereo not given in full), for which the composite z-score in [1] is 0.441; in [6], 0.581; in [7] it was -0.215; in the assay with Torsin-1A (Homo sapiens) [8] it was 0.441; with Torsin-1A (Homo sapiens) [9], 0.259; in [10], 1.53. In assay [12], this compound had a composite z-score of -0.198. Also, the z-score in assay [2] is -0.127 (inactive); in assay [3], 0.045 (inactive); in assay [4], 0.198 (inactive); in assay [5], 0.0489 (inactive); in [11], -1.39 (inactive); in [13], 3.18 (inactive). For the same compound, the z-score was 0.621 (inactive) in assay [14]; 0.0768 (inactive) in assay [15]; -0.0213 (inactive) in [16]; -0.474 in [17]; -0.25 (inactive) in [18]; 0.998 (inactive) in assay [19]. Also, the z-score in [20] was 1.19.

In the case of `CC(CCN1CCCCc2nc(C)c(C)cc21)=NOC[C@@H](O)[C@H]1O[C@@H]2OC(C)(C)O[C@@H]2[C@H]1O`, the composite z-score in [1] is 0.228; in assay [6], -0.0979; in assay [7], -0.248; with Torsin-1A (Homo sapiens) [8], 0.477; with Torsin-1A (Homo sapiens) [9], 0.296; in assay [10], 1.62. Also, the composite z-score in [12] is -0.265. The z-score in assay [2] was 1.06 (inactive); in [3] it was -0.0386 (inactive); in assay [4], -0.0824 (inactive); in [5] it was 1.41 (inactive); in assay [11], -1.25 (inactive); in assay [13] it was 0.422 (inactive). Further, the z-score in assay [14] is 0.726 (inactive); in assay [15], 0.637 (inactive); in assay [16] it was 0.244 (inactive); in assay [17], -0.67; in assay [18] it was 0.0801 (inactive); in assay [19], 0.413 (inactive). Moreover, the z-score in assay [20] is -0.216.

For `COc1cccc([C@H]2Oc3ccc(OC)cc3C(=NO[C@@H](C)c3cc(-c4c(C)cc(C)cc4C)no3)[C@@H]2O)c1`, the composite z-score in assay [1] is -0.556; in assay [6] it was -0.756; in assay [7], -0.23; with Torsin-1A (Homo sapiens) [8] it was -1.26; in the assay with Torsin-1A (Homo sapiens) [9], -0.489; in assay [10], -2.3. For the same compound, in assay [12], the composite z-score is -0.0061. Further, the z-score is -0.686 (inactive) in assay [2]; 0.409 (inactive) in assay [3]; 1.42 (inactive) in assay [4]; 0.596 (inactive) in assay [5]; -1.74 (inactive) in assay [11]; 5.05 (inactive) in assay [13]. The z-score in assay [14] is 1.38 (inactive); in [15] it was -0.0548 (inactive); in assay [16], 0.907 (inactive); in assay [17], -0.902; in [18], 0.314 (inactive); in assay [19], 0.21 (inactive). Moreover, the z-score in assay [20] was -0.577.

On to `CC(C)CON=C1C[C@@H](O)[C@@H](O)[C@@H]2[C@@H]3C(=O)N(Cc4ccc5c(c4)OCO5)C(=O)[C@@H]3CC[C@@H]12`, for which the composite z-score in assay [1] is 0.199; in [6], 0.289; in assay [7], -0.0645; with Torsin-1A (Homo sapiens) [8], -0.515; with Torsin-1A (Homo sapiens) [9] it was 0.203; in [10] it was 0.108. For the same compound, the composite z-score in assay [12] was -0.28. Moreover, the z-score is -0.415 (inactive) in assay [2]; -0.488 (inactive) in assay [3]; 0.241 (inactive) in assay [4]; 0.384 (inactive) in assay [5]; -0.0395 (inactive) in [11]; 7.64 (inactive) in [13]. Also, the z-score in [14] is 0.859 (inactive); in assay [15] it was -0.0127 (inactive); in [16], 0.548 (inactive); in assay [17] it was -0.333; in assay [18], -0.569 (inactive); in [19] it was 0.409 (inactive). The z-score in assay [20] was determined as 0.443.

The values are drawn from PubChem BioAssay.
